# In PubChem BioAssay (EPA / NIEHS):
# Several values for one entry are separate records, joined by “and”; a condition that tells them apart may be missing. Equal entries are not always repeated. Activity calls are given as the source filed them. The calls were made as follows: active = hit-call score of the fitted dose curve at least 0.9, where 1 is the maximum; inactive = score below 0.9.
# Read-out: Cytochrome P450 7A1 (Homo sapiens) (UniProt P22680)
# Experiment: LTEA_HepaRG_CYP7A1: Life Technologies and Expression Analysis (LTEA) Assay for Cytochrome P450 7A1 (CYP7A1) using HepaRG (AID 2283496)
# Settings: mRNA level, 48 h; actives raise or lower the signal
# Description: LTEA_HepaRG is a cell based, multiplexed-readout assay that uses HepaRG, a human liver cell line, with measurements taken at 48 hours after chemical dosing on a 96-well plate.LTEA_HepaRG_CYP7A1 is one of 102 assay component(s) measured in the LTEA HepaRG cell culture assay. It is a marker of NR mediated metabolism.Data from the assay component LTEA_HepaRG_CYP7A1 was analyzed into 1 endpoint. This assay endpoint, LTEA_HepaRG_CYP7A1, was analyzed with bidirectional fitting relative to DMSO as the negative control and baseline of activity. Using a type of inducible reporter, measures of mRNA induction for gain or loss-of-signal activity can be used to understand regulation of transcription factor activity. To generalize the intended target to other relatable targets, this assay endpoint is annotated to the cyp intended target family, where the subfamily is xenobiotic metabolism.
# A total of 1060 chemcials from the ToxCast library were tested in eight-point concentration-response experiments. Cell culture and cytotoxicity assays were conducted at Thermo Fisher Scientific's Custom Services facility (Madison, WI). A single lot of human HepaRG cells (Thermo Fisher Scientific, Frederick, MD) was used for the cell culture experiments. 96-well format collagen type I coated plates of human HepaRG cells were prepared using established methods. Briefly, cryopreserved HepaRG cells were thawed, plated at a density of approximately 100,000 cells/well in HepaRG Thaw, Plate, and General Purpose media (HPRG770, Thermo Fisher Scientific), and incubated for 48 hours. 0.5% DMSO was selected as vehicle control to balance the requisite need of DMSO in HepaRG cultures to maintain differentiation (for example, baseline metabolism, proportions of hepatocytes vs. cholangiocytes), while enabling further hepatic receptor pathway activation (for example, PXR and CAR) in response to chemical exposure. 48 hours after plating, the culture medium was replaced with HepaRG Serum-Free Incudtion Media. Cells were exposed to each test chemical in duplicate and maintained in CO2 incubators for another 48 hours. Chemical plates were thawed to room temperature and 200x concentrations of treatment groups were prepared. 8-point conentration-reponse curves were made with the highest exposure at 100 uM, followed by half-log dilutions, all in 0.5% DMSO. Each test plate contained variouse controls, induction positive controls (1mM phenobarbital), cytotoxicity positive controls ([…] aflatoxin B1), vehicle controls (0.5% DMSO), and total lysis controls (0.5% DMSO). Cell morphology images were taken using an Essen IncuCyte FLR automated microscope, with six 96-well plates imaged in about 24 minutes. Images were captured and exported and JPEG files. Spent culture media was transfered to black-well plates for the LDH assay, and remaining media was sorted at -80 C for later use. Cells were treated with RLT buffer and frozen until shipped for gene expression analysis. Total RNA was isolated from the cell suspension in 75 uL of Buffer RLT (Qiagen, Germantown, MD 20874) by Quintiles/Expression Analysis (Durham, NC) using a custom isolation procedure. Total RNA from each plate well was transferred to a preamplification plate. Fluidigm's 96.96 Dynamic ArrayTM (Fluidigm, Amsterdam, the Netherlands) technology was used for gene expression analyses by quantitative reverse transcription polymerase chain reaction (qRT-PCR, performed by Quintiles/Expression Analysis, Durham, NC)89. Standard TaqManTM Assays (Applied Biosystems/ThermoFisher Scientific, Foster City, CA) were used to assess the expression of 93 genes selected based on their selectivity and sensitivity to important hepatic receptors known to be modulated by environmental chemicals; importance in human hepatocyte functionality; and hepatotoxicity. […]
Compound,outcome,AC50
CC(Oc1ccc(Cl)cc1Cl)C(=O)O (stereo not given),inactive,
CCOC(=O)C(Cl)Cc1cc(-n2nc(C)n(C(F)F)c2=O)c(F)cc1Cl (stereo not given),inactive,
CNC(=S)S,inactive,
COP(N)(=O)SC (stereo not given),inactive,
COP(=S)(OC)Oc1nc(Cl)c(Cl)cc1Cl,inactive,
CCOc1cc(Oc2ccc(C(F)(F)F)cc2Cl)ccc1[N+](=O)[O-],,34.8 µM (active)
CNC(=O)ON=CC(C)(C)SC,inactive,
CC(C)Oc1cc(-n2nc(C(C)(C)C)oc2=O)c(Cl)cc1Cl,,33.3 µM (active)
CC1COC(Cn2cncn2)(c2ccc(Oc3ccc(Cl)cc3)cc2Cl)O1 (stereo not given),,13.8 µM (active)
CCON=C(CC)C1=C(O)CC(c2c(C)cc(C)cc2C)CC1=O (stereo not given),inactive,
C=CC1(C)OC(=O)N(c2cc(Cl)cc(Cl)c2)C1=O (stereo not given),inactive,
COc1ccc(C(c2ccc(OC)cc2)C(Cl)(Cl)Cl)cc1,,40.2 µM (active)
COC(=O)C(C)Oc1ccc(Oc2ccc(Cl)cc2Cl)cc1 (stereo not given),inactive,
CO/C=C(/C(=O)OC)c1ccccc1Oc1cc(Oc2ccccc2C#N)ncn1,,93.4 µM (active) and 94.1 µM (active) and 87.4 µM (active)
CCc1nn(C)c(C(=O)NCc2ccc(C(C)(C)C)cc2)c1Cl,,11.9 µM (active)
O=C(O)COc1nc(Cl)c(Cl)cc1Cl,inactive,
CCOP(=S)(OCC)SCn1c(=O)oc2cc(Cl)ccc21,inactive,
N#CC(CCc1ccc(Cl)cc1)(Cn1cncn1)c1ccccc1 (stereo not given),,75.3 µM (active)
CCCCOC(=O)c1ccccc1C(=O)OCCCC,inactive,
COC(=O)C=C(C)OP(=O)(OC)OC,,14.7 µM (active)

Compound,outcome,AC50
CCNc1nc(Cl)nc(NCC)n1,inactive,
CC(C)(C)c1ccc(CSc2cnn(C(C)(C)C)c(=O)c2Cl)cc1,,26.1 µM (active)
O=C(O)c1nc(Cl)ccc1Cl,inactive,
CC(C)C1(C)N=C(c2nc3ccccc3cc2C(=O)O)NC1=O (stereo not given),inactive,
CCCCC(CC)COC(=O)c1ccccc1C(=O)OCC(CC)CCCC (stereo not given),inactive,
C=CCC1=C(C)[C@@H](OC(=O)[C@@H]2[C@@H](C=C(C)C)C2(C)C)CC1=O,inactive,
CCCC1COC(Cn2cncn2)(c2ccc(Cl)cc2Cl)O1 (stereo not given),,60.9 µM (active)
N#Cc1nn(-c2c(Cl)cc(C(F)(F)F)cc2Cl)c(N)c1S(=O)C(F)(F)F (stereo not given),,35 µM (active)
Cc1ccc(-c2c(Cl)nc(C#N)n2S(=O)(=O)N(C)C)cc1,,10 µM (active)
CCCCNC(=O)n1c(NC(=O)OC)nc2ccccc21,inactive,
C=CCC1=C(C)C(OC(=O)C2C(C=C(C)C)C2(C)C)CC1=O (stereo not given),,3.67 µM (active) and 72.6 µM (active) and 19.4 µM (active)
CN(C)C(=S)SSC(=S)N(C)C,inactive,
OC(c1ccc(Cl)cc1)(c1cncnc1)c1ccccc1Cl (stereo not given),,77 µM (active)
Oc1ccccc1-c1ccccc1,inactive,
CC1=C(C(=O)Nc2ccccc2)SCCO1,,35.7 µM (active)
O=C(Nc1ccccc1)Nc1ccnc(Cl)c1,,81.3 µM (active)
CCNc1nc(Cl)nc(NC(C)C)n1,inactive,
COC(=O)N(OC)c1ccccc1COc1ccn(-c2ccc(Cl)cc2)n1,,71.9 µM (active)
Cc1c(F)c(F)c(COC(=O)C2C(/C=C(\Cl)C(F)(F)F)C2(C)C)c(F)c1F (stereo not given),inactive,
Fc1ccc(Oc2ccnc3cc(Cl)cc(Cl)c23)cc1,,90.5 µM (active)
